This passage reports growth inhibition results from PubChem BioAssay (NCI).

About 79,000 compounds went through this panel and 15% of them were active in at least one assay; those are over-represented in the sample as a whole. Unmarked numbers belong to inactive results. The source made the active and inactive calls. Rule as the data show it: active = growth inhibition above about 70%; inactive = the rest.

Assay [1] in a line: NCI Yeast Anticancer Drug Screen. Data for the rad50 strain (AID 155).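 Also: 0% = growth of vehicle-only cultures of the same strain.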 To be noted: S. cerevisiae rad50 strain growth inhibition, active compounds read high. An outline of the steps:
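Inhibition values express reduced yeast growth in compound-treated cultures relative to vehicle-treated controls.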

The nature of assay [2]: NCI Yeast Anticancer Drug Screen. Data for the mec2-1 strain (AID 157). To be noted: S. cerevisiae mec2-1 strain, active compounds read high. An outline of the steps:
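Strain: mec2-1 (DNA repair/cell cycle alteration). Compound exposure, then growth measured; inhibition expressed relative to vehicle.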

Assay [3] in a line: NCI Yeast Anticancer Drug Screen. Data for the sgs1 mgt1 strain (AID 161).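 Also: 0% = growth of cultures given vehicle only.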 Particulars: S. cerevisiae sgs1 mgt1 strain, active compounds read high. In short, it runs like this: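 Mutant yeast exposed to compound; growth scored against vehicle-only wells.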
Assay [4] can be described thus: NCI Yeast Anticancer Drug Screen. Data for the cln2 rad14 strain (AID 165).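 Also: 0% = growth equal to vehicle treated cultures.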 Particulars: S. cerevisiae cln2 rad14 strain, active compounds read high. In short, it runs like this:
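Compounds are applied to the cln2 rad14 yeast strain, and growth is then compared with that of vehicle-treated cultures to give inhibition.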

Assay [5] is described as follows: NCI Yeast Anticancer Drug Screen. Data for the bub3 strain (AID 167). Particulars: S. cerevisiae bub3 mutant strain, active compounds read high. In short, it runs like this:
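Steps: expose the mutant yeast strain to compound; grow alongside vehicle-treated cultures; measure growth; express inhibition against the vehicle cultures.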

Assay [6] is described as follows: NCI Yeast Anticancer Drug Screen. Data for the mlh1 rad18 strain (AID 175). Particulars: S. cerevisiae mlh1 rad18 strain growth inhibition, active compounds read high. An outline of the steps:
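Read-out is yeast growth inhibition, calculated against vehicle-only controls. The compound was applied to a strain engineered with DNA damage repair alterations.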

[7] abbreviates: at 5.0 µM (retest, dose inferred, filed as 0.5).
Where [8] appears, read: at 50.0 µM (retest, dose inferred, filed as 5.0).

Take `Cc1ccc(S(=O)(=O)NNC2Oc3cc4c(cc3C(c3ccccc3O)C2C)OCO4)cc1` (configuration not stated): the growth inhibition is -12% in assay [1] (setting [7]); 98% (active) in assay [1] (setting [8]); 97.4% (active) in assay [1] (at 50.0 µM); -3% in assay [2] (setting [7]); 98% (active) in assay [2] (setting [8]); 95.7% (active) in assay [2] (at 50.0 µM). Also, the growth inhibition is -2% in assay [3] (setting [7]); 98% (active) in assay [3] (setting [8]); 95.7% (active) in assay [3] (at 50.0 µM); 19% in assay [4] (setting [7]); 97% (active) in assay [4] (setting [8]); 97% (active) in assay [4] (at 50.0 µM). Moreover, the growth inhibition in assay [5] (setting [7]) was -11%; in assay [5] (setting [8]), 98% (active); in assay [5] (at 50.0 µM) it was 96.2% (active); in assay [6] (setting [7]), 22%; in assay [6] (setting [8]) it was 97% (active); in assay [6] (at 50.0 µM), 96.2% (active).

With `COC(=O)CCC(=O)NCCc1ccc2c([nH]c3ccccc32)c1C`, the growth inhibition in assay [1] (setting [7]) was 12%; in assay [1] (setting [8]), 5%; in assay [1] (at 50.0 µM) it was 55.6%; in assay [2] (setting [7]), 5%; in assay [2] (setting [8]) it was -1%; in assay [2] (at 50.0 µM) it was 59.7%. For the same molecule, the growth inhibition is 4% in assay [3] (setting [7]); 11% in assay [3] (setting [8]); 71.2% (active) in assay [3] (at 50.0 µM); 5% in assay [4] (setting [7]); -7% in assay [4] (setting [8]); 93% (active) in assay [4] (at 50.0 µM). Besides, the growth inhibition is 5% in assay [5] (setting [7]); 4% in assay [5] (setting [8]); 63.5% in assay [5] (at 50.0 µM); 3% in assay [6] (setting [7]); -2% in assay [6] (setting [8]); 91% (active) in assay [6] (at 50.0 µM).

As to `N#CCC(=O)N/N=C(/CC1(O)C(=O)Nc2c(Cl)cc(Cl)cc21)c1ccccc1` (configuration not stated), the growth inhibition in assay [1] (setting [7]) was 2%; in assay [1] (setting [8]), 35%; in assay [1] (at 50.0 µM), 69.4%; in assay [2] (setting [7]), 10%; in assay [2] (setting [8]), 43%; in assay [2] (at 50.0 µM), 59.6%. Moreover, the growth inhibition in assay [3] (setting [7]) is -1%; in assay [3] (setting [8]), -6%; in assay [3] (at 50.0 µM) it was 71.1% (active); in assay [4] (setting [7]) it was -7%; in assay [4] (setting [8]) it was 23%; in assay [4] (at 50.0 µM), -20%. Moreover, the growth inhibition was 3% in assay [5] (setting [7]); 22% in assay [5] (setting [8]); 26.4% in assay [5] (at 50.0 µM); 5% in assay [6] (setting [7]); 16% in assay [6] (setting [8]); 75.2% (active) in assay [6] (at 50.0 µM).

Regarding `CC(CN1CCOCC1)(CN1CCOCC1)[N+](=O)[O-]`, the growth inhibition in assay [1] (setting [7]) was 10%; in assay [1] (setting [8]) it was 99% (active); in assay [1] (at 50.0 µM) it was 99.6% (active); in assay [2] (setting [7]), 8%; in assay [2] (setting [8]) it was 100% (active); in assay [2] (at 50.0 µM), 99.8% (active). Besides, the growth inhibition in assay [3] (setting [7]) was 4%; in assay [3] (setting [8]), 100% (active); in assay [3] (at 50.0 µM) it was 99.7% (active); in assay [4] (setting [7]), 3%; in assay [4] (setting [8]) it was 99% (active); in assay [4] (at 50.0 µM), 99.3% (active). Also, the growth inhibition in assay [5] (setting [7]) was 14%; in assay [5] (setting [8]), 99% (active); in assay [5] (at 50.0 µM) it was 99.8% (active); in assay [6] (setting [7]) it was 13%; in assay [6] (setting [8]), 99% (active); in assay [6] (at 50.0 µM), 99.5% (active).

As for `CC(O)(CO)CC(C)(O)CO` (configuration not stated), the growth inhibition in assay [1] (setting [7]) was -2%; in assay [1] (setting [8]), -10%; in assay [1] (at 50.0 µM) it was 12.9%; in assay [2] (setting [7]) it was 3%; in assay [2] (setting [8]), -6%; in assay [2] (at 50.0 µM), -7.2%. Moreover, the growth inhibition in assay [3] (setting [7]) was -1%; in assay [3] (setting [8]), -9%; in assay [3] (at 50.0 µM) it was 1.8%; in assay [4] (setting [7]), -2%; in assay [4] (setting [8]), -14%; in assay [4] (at 50.0 µM), 77% (active). The growth inhibition was 2% in assay [5] (setting [7]); -1% in assay [5] (setting [8]); -1.05% in assay [5] (at 50.0 µM); 1% in assay [6] (setting [7]); -11% in assay [6] (setting [8]); -7.45% in assay [6] (at 50.0 µM).

As for `CN(C)CCCC(=O)OCC[N+](C)(C)C`, the growth inhibition in assay [1] (setting [7]) is -2%; in assay [1] (setting [8]), 4%; in assay [1] (at 50.0 µM) it was -39.2%; in assay [2] (setting [7]), -4%; in assay [2] (setting [8]), 6%; in assay [2] (at 50.0 µM), -8.5%. Besides, the growth inhibition in assay [3] (setting [7]) is -4%; in assay [3] (setting [8]), -2%; in assay [3] (at 50.0 µM), -11.2%; in assay [4] (setting [7]) it was -14%; in assay [4] (setting [8]), -3%; in assay [4] (at 50.0 µM), 64.3%. Further, the growth inhibition in assay [5] (setting [7]) was -1%; in assay [5] (setting [8]) it was 5%; in assay [5] (at 50.0 µM), 14.2%; in assay [6] (setting [7]), -4%; in assay [6] (setting [8]), 5%; in assay [6] (at 50.0 µM), -12.5%.

In the case of `COC(=O)c1cn(NS(=O)(=O)c2ccc(OC)cc2)cc1C(=O)OC`, the growth inhibition is -6% in assay [1] (setting [7]); 8% in assay [1] (setting [8]); 16.4% in assay [1] (at 50.0 µM); -5% in assay [2] (setting [7]); 4% in assay [2] (setting [8]); 6.65% in assay [2] (at 50.0 µM). Moreover, the growth inhibition in assay [3] (setting [7]) is -6%; in assay [3] (setting [8]), 14%; in assay [3] (at 50.0 µM), 29.8%; in assay [4] (setting [7]), -1%; in assay [4] (setting [8]), 0%; in assay [4] (at 50.0 µM) it was 33.9%. Besides, the growth inhibition in assay [5] (setting [7]) is -5%; in assay [5] (setting [8]), 8%; in assay [5] (at 50.0 µM), -1.9%; in assay [6] (setting [7]), -5%; in assay [6] (setting [8]), 6%; in assay [6] (at 50.0 µM), 20.9%.

`CSC(=S)n1nc(-c2cccs2)c(N=Nc2ccc(Cl)cc2)c1C(F)(F)F`: the growth inhibition in assay [1] (setting [7]) is 29%; in assay [1] (setting [8]), 63%; in assay [1] (at 50.0 µM) it was 83.8% (active); in assay [2] (setting [7]), 1%; in assay [2] (setting [8]) it was 86% (active); in assay [2] (at 50.0 µM) it was 93.4% (active). Moreover, the growth inhibition in assay [3] (setting [7]) was 20%; in assay [3] (setting [8]) it was 75% (active); in assay [3] (at 50.0 µM) it was 46.5%; in assay [4] (setting [7]) it was 14%; in assay [4] (setting [8]), 49%; in assay [4] (at 50.0 µM), 65.4%. For the same molecule, the growth inhibition in assay [5] (setting [7]) was 14%; in assay [5] (setting [8]) it was 87% (active); in assay [5] (at 50.0 µM), 75.3% (active); in assay [6] (setting [7]), 19%; in assay [6] (setting [8]), 56%; in assay [6] (at 50.0 µM), 96.1% (active).

Turning to `Cc1cc(Cc2ccc(Cl)cc2)ccc1O`, the growth inhibition in assay [1] (setting [7]) was 0%; in assay [1] (setting [8]), 99% (active); in assay [1] (at 50.0 µM) it was 56.4%; in assay [2] (setting [7]) it was -8%; in assay [2] (setting [8]) it was 99% (active); in assay [2] (at 50.0 µM), 46.1%. Moreover, the growth inhibition was 2% in assay [3] (setting [7]); 99% (active) in assay [3] (setting [8]); 99.2% (active) in assay [3] (at 50.0 µM); -13% in assay [4] (setting [7]); 99% (active) in assay [4] (setting [8]); 51.9% in assay [4] (at 50.0 µM). In addition, the growth inhibition was -19% in assay [5] (setting [7]); 99% (active) in assay [5] (setting [8]); 56.4% in assay [5] (at 50.0 µM); 6% in assay [6] (setting [7]); 99% (active) in assay [6] (setting [8]); 47.9% in assay [6] (at 50.0 µM).
